Each structure is given as a SMILES string. Over roughly 1,000 compounds, “thermal shift dTm” has its median near 0.19; the highest 2% begin near 1.7. This is one part of a sample in which the highest values are shown more often than they occur. Activity calls are given as the source filed them.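 The calls were made as follows: active = mean rise in melting temperature of at least 1 degC over same-plate control wells; inactive = below that, where a call was filed.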

Consider 54 compounds from PubChem BioAssay AID1347422 (Sanford-Burnham Center for Chemical Genomics, 2020).

In this test the target is Sulfhydryl oxidase 1 (Homo sapiens) (UniProt O00391). Put plainly: QSOX1 binders by thermal stabilization, confirmation, QSOX1 inhibitor project, biophysical, protein thermal shift, single concentration (AID 1347422).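 Also: dTm is compound Tm minus mean Tm of DMSO-only wells on that plate.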 The conditions noted are these: recombinant hQSOX1 thermal shift, Sypro Orange, at 25 µM, stronger effect = higher value.
Chain of Sulfhydryl oxidase 1 (Homo sapiens) (O00391 whole entry, looked up): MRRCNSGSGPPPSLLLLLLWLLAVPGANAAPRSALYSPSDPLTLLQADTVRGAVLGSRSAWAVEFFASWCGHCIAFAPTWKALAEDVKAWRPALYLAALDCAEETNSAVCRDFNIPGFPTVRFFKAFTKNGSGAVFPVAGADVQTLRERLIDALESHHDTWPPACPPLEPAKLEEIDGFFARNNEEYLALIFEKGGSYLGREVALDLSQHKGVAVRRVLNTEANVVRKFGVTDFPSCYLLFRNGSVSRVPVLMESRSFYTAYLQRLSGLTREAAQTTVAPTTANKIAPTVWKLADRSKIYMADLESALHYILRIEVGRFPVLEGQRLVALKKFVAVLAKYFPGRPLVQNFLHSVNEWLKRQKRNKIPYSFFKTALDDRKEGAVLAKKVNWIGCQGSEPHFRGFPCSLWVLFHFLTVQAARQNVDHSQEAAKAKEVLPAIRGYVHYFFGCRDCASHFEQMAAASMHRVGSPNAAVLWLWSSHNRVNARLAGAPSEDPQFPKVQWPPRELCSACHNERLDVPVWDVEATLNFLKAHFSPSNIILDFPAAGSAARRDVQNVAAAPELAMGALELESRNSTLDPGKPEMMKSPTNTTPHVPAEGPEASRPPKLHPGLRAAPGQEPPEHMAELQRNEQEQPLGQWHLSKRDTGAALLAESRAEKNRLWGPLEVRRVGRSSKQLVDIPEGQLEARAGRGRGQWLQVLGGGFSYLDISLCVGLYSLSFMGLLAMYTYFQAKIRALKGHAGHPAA
Take `Cc1ccc(S(=O)(=O)Nc2cccc(NC(=O)c3cccs3)c2)cc1`: the thermal shift dTm was 0.48 °C. On to `Cc1ccc(-c2cc(-c3ccc(F)cc3)n[nH]2)c(O)c1`, for which the thermal shift dTm is 1.84 °C (active). With `Cc1ccccc1NC(=S)NCCC(c1ccccc1)c1ccccc1`, the thermal shift dTm was determined as 0.02 °C. `NC(=O)c1ccc(NC(=O)c2cccc(C(F)(F)F)c2)cc1`: the thermal shift dTm is 0.7 °C. Consider `COc1ccc(-c2noc(-c3cccc(NC(C)=O)c3)n2)cc1`, for which the thermal shift dTm was found to be 0.24 °C. As for `CC(=O)Oc1ccc(-c2csc(Nc3ccccc3F)n2)cc1`, the figure is 0.35 °C; as for `Cc1ccc2[nH]cc(CCNC(=O)c3ccccc3Cl)c2c1`, -0.13 °C (inactive). For `CC1CCc2c(sc3ncn(CC(=O)Nc4ccccc4F)c(=O)c23)C1` (centres undefined), the thermal shift dTm stood at 0.26 °C. On to `Cc1cnc(CNCc2ccccc2OCC(O)CN(C)C2CCCCC2)cn1` (centres undefined), for which the thermal shift dTm was found to be 0.14 °C. The same measure for `C(=C\c1nnc(-c2ccccc2)o1)/c1cc2ccccc2o1`: 0.18 °C; for `O=C(NCCO)Nc1ccc(Cl)c(Cl)c1`: 0 °C (inactive); for `COc1ccc(C(=O)Nc2ccc(NC(C)=O)cc2)cc1C`: 1.48 °C (active). As to `CCOc1ccc(NC(=O)c2ccc(-c3csc(C)n3)cc2)cc1`, the thermal shift dTm turned out to be 0.15 °C.

As to `C/C=C/c1c(F)c(F)c(Oc2cccc(NC(C)=O)c2)c(F)c1F`, the thermal shift dTm was determined as 0.63 °C.

Take `Cc1ccc(-c2noc(CNC(=O)c3ccc4ccccc4c3)n2)cc1`: the thermal shift dTm is -0.08 °C (inactive). For the compound `O=C(COc1ccc(Cl)cc1)NCCSCc1ccc(Cl)c(Cl)c1`, the thermal shift dTm stood at 0.11 °C. Take `O=c1nc2n(c3cc(Cl)ccc13)CC(O)=C2c1ccccc1`: the thermal shift dTm was 1.08 °C (active). `COc1ccc(Cl)cc1NC(=S)Nc1c(C)nn(Cc2c(F)cccc2Cl)c1C`: the thermal shift dTm was 0.81 °C. For the compound `CCc1ccc(NC(=O)COc2ccccc2F)cc1`, the thermal shift dTm turned out to be 0.24 °C.

`CCOc1ccc(NC(=O)Nc2cc(C)ccc2F)cc1`: the thermal shift dTm is 2.42 °C (active). As for `CCOC(=O)c1sc(NC(=O)CSc2nc(SC)ns2)nc1C`, the thermal shift dTm was determined as 0.19 °C. As for `O=S(=O)(c1cccs1)N1CCC(CO)(Cc2ccc(Cl)cc2)CC1`, the figure is 0.18 °C.

Take `O=C(Nc1ccc(Cl)cc1)Nc1cccc(C(=O)NCc2ccco2)c1`: the thermal shift dTm was 3.11 °C (active). Regarding `COc1ccc(C)cc1NC(=O)Nc1ccc(NC(C)=O)cc1`, the thermal shift dTm came out at 0.57 °C.

Consider `CC(=O)Nc1ccc(NC(=O)c2cc3ccccc3o2)cc1`, for which the thermal shift dTm was 1.73 °C (active). As to `Cc1cc2ncn(CCCOc3ccc(Cl)cc3)c2cc1C`, the thermal shift dTm is 0.11 °C.

Regarding `Cc1sc(NC(=O)C#Cc2ccccc2)c(C(N)=O)c1C`, the thermal shift dTm came to 0.33 °C. On to `CCOc1ccc2nc(NC(=O)CCCCC(=O)O)sc2c1`, for which the thermal shift dTm is -0.04 °C (inactive). As for `O=C(/C=C/c1ccc(F)cc1)Nc1ccncc1`, the figure is 0.57 °C; as for `N/C(=N\c1nc(-c2cccs2)cc(C(F)(F)F)n1)Nc1ccc2c(c1)OCCO2`, 0.35 °C. Take `CCCn1c(=O)[nH]c(=O)c2c(-c3cccc4ccccc34)ccnc21`: the thermal shift dTm worked out at 0.25 °C.

Turning to `Cc1ccc2sc(-c3ccc(NC(=O)CCc4ccccc4)cc3)nc2c1`, the thermal shift dTm amounted to 0.4 °C. As for `NC(=O)c1cn(-c2ccccc2)nc1-c1cccc(Br)c1`, the figure is -0.72 °C (inactive); as for `Cc1ccc2ccc(C(Nc3ccccn3)c3ccc(Cl)cc3)c(O)c2n1` (centres undefined), 0.57 °C; as for `O=C(Nc1ccc2ncccc2c1)c1cccc([N+](=O)[O-])c1`, 0.53 °C. On to `CCCc1cc(=O)[nH]c(N2CCN(Cc3ccc4c(c3)OCO4)CC2)n1`, for which the thermal shift dTm stood at 0.02 °C. As to `O=C(NCc1ccc(Cl)c(Cl)c1)c1ccc(Br)cc1`, the thermal shift dTm is -0.13 °C (inactive). `O/N=C/c1cc(Cl)ccc1OCc1ccc(F)cc1`: the thermal shift dTm was determined as 0.34 °C.

Regarding `COC(=O)c1cccc(NC(=O)c2ccc(Cl)s2)c1`, the thermal shift dTm was found to be 0.04 °C. As for `CC1=Nc2ccccc2/C1=C/c1c(O)n(Cc2ccco2)c(=O)[nH]c1=O`, the figure is 0.93 °C; as for `COC(=O)C1=C(C)N(c2ccc(Cl)cc2)C(=O)/C1=C\c1ccco1`, 0.01 °C; as for `FC(F)(F)c1ccc(Cl)c(Nc2nnc(-c3ccncc3)s2)c1`, 0.77 °C. As to `Cc1nc(N)sc1-c1nnc(Nc2ccccc2)s1`, the thermal shift dTm is 2.14 °C (active). As to `COc1cc(-c2cccc(-c3ccn[nH]3)c2)ccc1NC(C)=O`, the thermal shift dTm came to 0.14 °C. As for `CSc1cccc(NC(=O)NCc2ccccn2)c1`, the figure is 0.18 °C; as for `O=C(Nc1cccc(OCC2CCCO2)c1)c1cccs1` (centres undefined), 0.09 °C. The same measure for `O=C(Nc1n[nH]c(-c2ccccc2)n1)N1CCC2(C=Cc3ccccc32)CC1`: 0.09 °C; for `COc1ccc(S(=O)(=O)NC(C)C2C3CC4CC(C3)CC2C4)cc1` (centres undefined): -0.18 °C (inactive); for `O=C(NCCc1ccccc1)c1ccc(NC(=O)C2CC2)cc1`: 0.04 °C.

For the compound `CCOc1ccc(NC(=O)Nc2cnccn2)cc1`, the thermal shift dTm came to 0.09 °C. In the case of `O=C(CCCc1c[nH]c2ccccc12)NCCOc1ccc(Cl)cc1`, the thermal shift dTm is -0.03 °C (inactive).

As for `CCOc1ccc(NC(=S)N2CCC(C(N)=O)CC2)cc1`, the thermal shift dTm is -0.13 °C (inactive). The same measure for `Cc1ccc(NC(=O)Nc2ccc(S(=O)(=O)Nc3ccccn3)cc2)cc1`: 2.37 °C (active); for `Cc1ccc(NC(=O)NCc2nc(-c3ccccc3Cl)no2)cc1`: 0.2 °C.
